An excerpt weighted towards active compounds, which were near 1.8% of everything screened.
Fam108B inh: blocks mouse Fam108B hydrolase in RBBP9 counter-screen | inhibition, % at 9.51 µM | actives 0.33% (n = 300,000) | recombinant Fam108B, FP-Rh probe fluorescence polarization | AID 1947;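 active = inhibition above the screen mean inhibition plus 3 SD, computed separately per campaign, cut at about 18% in these data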;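 also: inhibitors lower polarization as less probe binds the enzyme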
LYPLA2 counter: LYPLA2 (human) inhibition in PME1 counter-screen | actives 0.38% (n = 320,000) | recombinant LYPLA2, FP-Rh probe fluorescence polarization | O95372 | AID 2177 | inhibition, % at 5.9 µM;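 active = inhibition above the screen-wide mean plus 3 SD, limit set per campaign, cut at about 26% in these data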;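 also: 0% = LYPLA2 with DMSO and 100% = wells lacking LYPLA2 enzyme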
PAD4 inh: inhibitors of human PAD4. Q9UM07. recombinant PAD4, RCA probe fluorescence polarization. inhibition, % at 6.36 µM. actives 0.41% (n = 330,000);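 active = percent inhibition above a cutoff equal to the mean of all tested compounds plus 3 SD, cut at about 15% in these data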;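 also: 0% = PAD4 with RCA probe and DMSO and 100% = probe without PAD4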
PME-1 inh: PME-1 (human) inhibition; Q9Y570; recombinant PME-1, FP-Rh probe fluorescence polarization; inhibition, % at 5.9 µM; actives 0.53% (n = 320,000);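 active = inhibition above the campaign mean of all compounds plus 3 SD, cut at about 26% in these data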;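 also: competitive labeling of PME-1 active site by serine hydrolase directed probe; 0% = PME-1 with DMSO and 100% = wells lacking PME-1 enzyme; inhibitors block probe labeling so polarization falls and inhibition rises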
Target sequence (Q9Y570 whole entry, looked up): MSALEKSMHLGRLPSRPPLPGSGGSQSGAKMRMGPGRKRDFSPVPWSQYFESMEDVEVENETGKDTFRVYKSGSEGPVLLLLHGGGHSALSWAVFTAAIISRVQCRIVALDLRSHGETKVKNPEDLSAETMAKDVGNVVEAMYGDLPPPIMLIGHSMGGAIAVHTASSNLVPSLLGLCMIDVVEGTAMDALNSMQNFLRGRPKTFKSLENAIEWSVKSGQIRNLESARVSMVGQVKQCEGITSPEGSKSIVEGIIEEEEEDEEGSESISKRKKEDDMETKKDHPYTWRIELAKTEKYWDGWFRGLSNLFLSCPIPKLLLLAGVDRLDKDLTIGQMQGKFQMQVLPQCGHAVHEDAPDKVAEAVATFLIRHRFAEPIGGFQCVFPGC
GSTO1 counter: counter-screen for RBBP9 inhibitors: inhibitors of human GSTO1. actives 1.1% (n = 300,000). P78417. recombinant GSTO1, activity-based probe fluorescence polarization. inhibition, % at 5.96 µM;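 active = inhibition above the campaign mean inhibition plus 3 SD, cut at about 35% in these data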;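 also: 0% = GSTO1-1 with DMSO and 100% = wells lacking GSTO1-1 enzyme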
LYPLA1 inh: LYPLA1 (human) inhibition in PME1 counter-screen | O75608 | recombinant LYPLA1, FP-Rh probe fluorescence polarization | inhibition, % at 5.9 µM | actives 0.16% (n = 320,000) | AID 2174;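 active = inhibition above the mean of all tested compounds plus 3 SD, set per campaign, cut at about 14% in these data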;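 also: inhibitors block serine hydrolase probe labeling of LYPLA1 so polarization falls; 0% = enzyme with DMSO and 100% = wells lacking LYPLA1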
Target sequence (O75608 whole entry, looked up): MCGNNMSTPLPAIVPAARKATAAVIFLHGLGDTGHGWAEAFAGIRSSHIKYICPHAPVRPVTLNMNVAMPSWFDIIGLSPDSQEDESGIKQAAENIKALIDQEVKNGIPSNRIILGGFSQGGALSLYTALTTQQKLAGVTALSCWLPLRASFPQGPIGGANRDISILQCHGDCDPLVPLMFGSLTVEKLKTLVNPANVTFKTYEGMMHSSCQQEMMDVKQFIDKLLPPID
Active calls of the source: *.

COC(=O)C1C(O)C(C)C(O)C(C)/C=C\C=C(/C)C(=O)Nc2c(C)c(OC(C)=O)c3c(c2O)C(=O)C(C)=C2OCOC(=C23)/C(C)=C/C(C)(O)C(O)C(C)C1O (configuration not stated) was read as Fam108B inh 2, LYPLA2 counter -3, PAD4 inh -9, PME-1 inh 1, GSTO1 counter 69* and LYPLA1 inh 0.
Screening CN1CCN(c2ncc(C=O)s2)CC1 returned Fam108B inh -1, LYPLA2 counter 0, PAD4 inh -7, PME-1 inh 1, GSTO1 counter -4 and LYPLA1 inh 2.
Screening O=C(O)c1cc[c]([Hg][Cl])cc1 returned Fam108B inh 2, LYPLA2 counter 4, PAD4 inh 22*, PME-1 inh 0, GSTO1 counter 11 and LYPLA1 inh 0.
For CCCCN1C(=O)NC(=O)C2(Cc3ccccc3N3CCOCC32)C1=O (configuration not stated) the results were Fam108B inh 2, LYPLA2 counter 5, PAD4 inh 0, PME-1 inh -2, GSTO1 counter -3 and LYPLA1 inh -2.
For CN1C(=O)/C(=C/c2cccn2-c2ccc3ccccc3c2)C(=O)NC1=S the results were Fam108B inh 11, LYPLA2 counter 1, PAD4 inh -10, PME-1 inh 2, GSTO1 counter 55* and LYPLA1 inh -6.
For NP(=O)(Oc1ccc(Cl)cc1)Oc1ccc(Cl)cc1 the results were Fam108B inh -1, LYPLA2 counter -3, PAD4 inh 3, PME-1 inh 71*, GSTO1 counter 21 and LYPLA1 inh -5.
COc1ccc(N2C(=O)NC(=O)/C(=C/c3ccc([N+](=O)[O-])s3)C2=O)cc1 was read as Fam108B inh 10, LYPLA2 counter -9, PAD4 inh -9, PME-1 inh -5, GSTO1 counter 30 and LYPLA1 inh -9.
For O=P(Oc1ccccc1)(Oc1ccccc1)C(O)c1ccc(Cl)cc1 (configuration not stated) the results were Fam108B inh 1, LYPLA2 counter 4, PAD4 inh 0, PME-1 inh 47*, GSTO1 counter 8 and LYPLA1 inh 1.
`Oc1ccc(/C=N/NP(=S)(c2ccccc2)c2ccccc2)c(O)c1O` gave Fam108B inh -3, LYPLA2 counter -5, PAD4 inh 1, PME-1 inh 28*, GSTO1 counter 37* and LYPLA1 inh -9.
CCCCCCn1c(=O)c(C(=O)Nc2ncccc2C)c(O)c2ccccc21 was read as Fam108B inh -6, LYPLA2 counter 3, PAD4 inh -9, PME-1 inh -7, GSTO1 counter 2 and LYPLA1 inh -1.
Screening CC(=O)c1cn(Cc2ccccc2C#N)c2ccccc12 returned Fam108B inh 3, LYPLA2 counter 1, PAD4 inh 1, PME-1 inh 3, GSTO1 counter 7 and LYPLA1 inh 0.
For CN1CCN(c2ncnc3nc[nH]c23)CC1 the results were Fam108B inh -1, LYPLA2 counter -3, PAD4 inh 1, PME-1 inh -6, GSTO1 counter 1 and LYPLA1 inh 0.
CCN(CC)c1ccc(/C=C/[N+](=O)[O-])cc1 was read as Fam108B inh 4, LYPLA2 counter 5, PAD4 inh 3, PME-1 inh -4, GSTO1 counter 36* and LYPLA1 inh 2.
`COc1ccc(N2C(=O)NC(=O)/C(=C\c3ccc([N+](=O)[O-])s3)C2=O)cc1` gave Fam108B inh 16, LYPLA2 counter -3, PAD4 inh -44, PME-1 inh -5, GSTO1 counter 32 and LYPLA1 inh -6.
For FCCN(CCF)c1cccc(Cl)c1 the results were Fam108B inh 1, LYPLA2 counter -3, PAD4 inh -1, PME-1 inh 5, GSTO1 counter 1 and LYPLA1 inh -4.
`O=C1COc2ccc(C(=O)COC(=O)Cc3ccccc3)cc2N1` gave Fam108B inh -1, LYPLA2 counter 9, PAD4 inh 1, PME-1 inh -8, GSTO1 counter -2 and LYPLA1 inh 1.
`CN1CCN(c2c[nH]c(=O)[nH]c2=O)CC1` gave Fam108B inh -3, LYPLA2 counter 1, PAD4 inh 6, PME-1 inh -1, GSTO1 counter -4 and LYPLA1 inh -3.
For CCn1c(C)c(C(=O)Nc2ccc(OC)cc2)c2cc(OC)ccc21 the results were Fam108B inh -3, LYPLA2 counter -2, PAD4 inh 0, PME-1 inh 1, GSTO1 counter 21 and LYPLA1 inh 0.
For Brc1ccc2c(c1)C(OC1CN3CCC1CC3)c1ccccc1CS2 (configuration not stated) the results were Fam108B inh 9, LYPLA2 counter -3, PAD4 inh 7, PME-1 inh 1, GSTO1 counter -6 and LYPLA1 inh 1.
Nc1nc(SCCC(F)=C(F)F)n[nH]1 was read as Fam108B inh 2, LYPLA2 counter 6, PAD4 inh -3, PME-1 inh 2, GSTO1 counter 2 and LYPLA1 inh 3.
c1cncc(C2Nc3cccc4cccc(c34)N2)c1 was read as Fam108B inh 17, LYPLA2 counter -10, PAD4 inh -7, PME-1 inh 11, GSTO1 counter 64* and LYPLA1 inh -14.
COc1ccc(Cn2c(N)c(C(=O)NCc3ccco3)c3nc4ccccc4nc32)cc1OC was read as Fam108B inh 4, LYPLA2 counter -11, PAD4 inh -4, PME-1 inh -7, GSTO1 counter 53* and LYPLA1 inh -8.
`CCCCCn1c(NC(=O)c2ccco2)c(C(=O)OCC)c2nc3ccccc3nc21` gave Fam108B inh 2, LYPLA2 counter -4, PAD4 inh 7, PME-1 inh 4, GSTO1 counter 74* and LYPLA1 inh -5.
For C=CCn1c(O)c(N=Nc2c(C)n(C)n(-c3ccccc3)c2=O)c(=O)[nH]c1=S the results were Fam108B inh -2, LYPLA2 counter -1, PAD4 inh -2, PME-1 inh -2, GSTO1 counter 36* and LYPLA1 inh -3.
For NP(=O)(Oc1ccccc1Cl)Oc1ccccc1Cl the results were Fam108B inh 0, LYPLA2 counter 3, PAD4 inh -2, PME-1 inh 98*, GSTO1 counter 6 and LYPLA1 inh 2.
Screening CN(C)[C@@H]1C(=O)C(C(N)=O)=C(O)[C@@]2(O)C(=O)C3=C(O)c4c(O)cccc4[C@@](C)(O)C3C[C@@H]12 (some centres not stated) returned Fam108B inh 5, LYPLA2 counter 6, PAD4 inh -2, PME-1 inh -4, GSTO1 counter 72* and LYPLA1 inh 0.
NC1CCc2cc(O)c(O)cc2C1 (configuration not stated) was read as Fam108B inh -8, LYPLA2 counter -1, PAD4 inh 0, PME-1 inh -4, GSTO1 counter 21 and LYPLA1 inh 1.

From PubChem BioAssay
